# Screens: PubChem BioAssay, The Scripps Research Institute Molecular Screening Center
# MITF inh: inhibitors of human MITF | AlphaScreen MITF homodimerization, bead proximity signal | inhibition, % at 2.6 µM | 650,000 compounds, 0.91% hits; in the data active = inhibition above about 50%;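 note: 0% = vehicle wells with protein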
# TEAD-YAP inh: TEAD-YAP interaction inhibition; inhibition, % at 9.12 µM; 640,000 compounds, 1.4% hits; AID 1259422; HEK-TIYL cells, TEAD-Gal4/YAP UAS-luciferase luminescence; in the data active = inhibition above about 32%;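 note: 0% = median of test compound wells and 100% = reference inhibitor wells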
# FBW7 act: activators of human E3 ligase FBW7 | Q969H0 | AlphaScreen FBW7–phospho-cyclin E peptide binding, activator screen | normalized activity (activation), % at 26.1 µM | 650,000 compounds, 0.13% hits | AID 1259310; in the data active = normalized activity above about 1.9%;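 note: purified mutant Fbw7 with reduced substrate affinity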
# Target sequence (Q969H0 whole entry, looked up): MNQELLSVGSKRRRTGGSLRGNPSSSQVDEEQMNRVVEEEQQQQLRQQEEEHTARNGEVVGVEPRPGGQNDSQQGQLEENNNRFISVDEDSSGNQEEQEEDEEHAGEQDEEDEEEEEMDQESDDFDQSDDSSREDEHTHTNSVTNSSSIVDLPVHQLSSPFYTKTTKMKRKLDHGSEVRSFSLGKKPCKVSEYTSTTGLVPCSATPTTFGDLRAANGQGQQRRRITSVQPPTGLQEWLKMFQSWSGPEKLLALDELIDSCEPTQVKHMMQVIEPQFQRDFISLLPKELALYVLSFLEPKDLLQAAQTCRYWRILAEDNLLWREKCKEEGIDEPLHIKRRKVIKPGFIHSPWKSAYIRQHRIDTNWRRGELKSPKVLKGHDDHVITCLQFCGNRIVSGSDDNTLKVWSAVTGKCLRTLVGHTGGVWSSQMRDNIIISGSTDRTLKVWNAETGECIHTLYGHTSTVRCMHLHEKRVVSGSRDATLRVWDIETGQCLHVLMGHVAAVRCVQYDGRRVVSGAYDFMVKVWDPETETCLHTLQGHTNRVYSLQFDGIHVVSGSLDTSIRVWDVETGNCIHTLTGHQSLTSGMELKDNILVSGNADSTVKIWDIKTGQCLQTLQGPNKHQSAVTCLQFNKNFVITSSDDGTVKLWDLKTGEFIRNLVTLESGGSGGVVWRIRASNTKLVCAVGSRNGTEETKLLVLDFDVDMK
# GPR151 activ: activates the human receptor GPR151; Q8TDV0; PathHunter beta-arrestin GPR151 cells, luminescence; activation, % at 11.2 µM; 650,000 compounds, 1% hits; in the data active = activation above about 4.9%;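 note: 0% = median of compound wells and 100% = cells with positive control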
# * hit, by the source's call; . = no result given. Shown are actives, neighbours in structure and some others; about 3.5% of the full set was active somewhere.
SMILES,MITF inh,TEAD-YAP inh,FBW7 act,GPR151 activ
CCC(C)C(=O)N1CCCC(c2nc(-c3cccc(OC)c3)no2)C1 (stereo unspecified),-4.3,61.4*,-0.1,-1.5
COc1ccc(/C=N/n2ncnc2SC)cc1OC,-5.6,-25.5,-0.1,-1.7
COCCn1c(Cc2ccccc2)nnc1SCC(=O)NC(C)(C)C,-13.1,58.9*,0.0,0.0
Oc1cccc2ccc(/C=N/Nc3ccc4ccccc4n3)nc12,-10.0,33.4*,-0.1,-2.7
O=C(Nc1ccccc1C(=O)NCCc1ccccc1)c1ccccc1Cl,31.4,13.1,0.1,1.1
O=C(CCl)N=c1sccn1Cc1ccccc1Cl,10.6,38.9*,0.2,-2.3
COc1ccccc1N1C(=O)NC(=O)/C(=C\c2ccco2)C1=O,62.4*,0.4,-0.6,-0.4
NC(=S)N/N=C/c1cccn1-c1ccc([N+](=O)[O-])cc1,-0.9,7.1,-0.1,-0.8
CCOC(=O)C(C#N)C(=O)c1ccc(N2C(=O)c3ccccc3C2=O)cc1 (stereo unspecified),-9.5,0.3,-0.1,3.0
COc1ccc(OC)c(C2NC(=O)c3[nH]nc(-c4ccc(C)cc4)c32)c1 (stereo unspecified),7.8,61.8*,0.1,1.5
COc1cc(/C=C(\C#N)C(=O)Nc2ccc(O)cc2)cc(Cl)c1O,2.8,54.4*,0.0,0.5
COc1cccc(C2C=C(c3ccc(Cl)cc3)Nc3ncnn32)c1 (stereo unspecified),0.1,5.0,-0.1,-0.6
CC(C)N(CCNc1nc(Nc2ccnn2C)nc2c1ncn2-c1ccsc1)C(C)C,3.4,35.3*,-0.1,3.0
CCN1C(=O)c2ccc(C(=O)Nc3cc(C(=O)O)cc(C(=O)O)c3)cc2C1=O,0.8,4.1,0.0,1.6
O=C(N/N=C/c1cc(Cl)cc(Cl)c1O)c1ccncc1,95.6*,32.3*,-0.3,-0.6
O=S1(=O)C=CC(Nc2cccc3ccccc23)C1 (stereo unspecified),-8.3,32.7*,-0.1,-1.3
CCCN(CCC)S(=O)(=O)c1ccc(C(N)=O)cc1,-9.1,1.9,0.0,0.6
NC(=O)c1ccc(-c2nc(NCCc3ccc(O)cc3)c3ncn(-c4ccccc4)c3n2)cc1,-4.4,66.1*,0.2,-0.9
CN(CCO)c1ccc(/C=C2/C(=O)Nc3ccccc32)cc1,11.6,-34.4,-0.1,-2.6
COc1ccc(OCc2cc(C(=O)N3CCCCC3CO)no2)c(Cl)c1 (stereo unspecified),8.6,-42.1,0.0,1.4
COc1cccc(-c2cc(C(=O)Nc3cccc(O)c3)no2)c1,-2.6,88.6*,0.0,-1.9
COc1ccc(/C=N\NC(=O)C2=NNC(=O)C2C)cc1 (stereo unspecified),7.3,36.0*,-0.3,-0.7
Cc1sc(NC(=O)c2ccco2)c(C(c2ccccn2)N2CCOCC2)c1C (stereo unspecified),10.6,20.6,0.0,0.0
CCCC(=O)NC(c1ccc(Cl)cc1)c1ccc2cccnc2c1O (stereo unspecified),25.1,88.4*,-1.4,-0.7
NC(=O)C1CCN(C(=O)c2ccc3c(=O)n(Cc4ccco4)c(SCc4cccc([N+](=O)[O-])c4)nc3c2)CC1,3.5,-6.3,0.1,2.1
SMILES,MITF inh,TEAD-YAP inh,FBW7 act,GPR151 activ
O=C(NC(=S)Nc1ccc(Cc2ccncc2)cc1)c1ccc(Cl)cc1Cl,-1.6,21.6,0.0,0.1
Cc1ccc(CCC(=O)Nc2ncc(Cc3ccccc3F)s2)o1,8.9,50.8*,0.0,0.0
O=c1oc2ccccc2cc1-c1cn(-c2ccc(F)cc2)c(=S)[nH]1,-10.7,71.8*,-0.1,-0.6
CCCOc1ccc(C(=O)CCNC(CC(=O)O)c2ccccc2)cc1 (stereo unspecified),1.9,1.2,0.0,1.2
C=CCn1c(SCc2c(C)noc2C)nc2scc(C3CC3)c2c1=O,-1.0,50.2*,0.0,0.7
c1coc(-c2nnc(SCc3nc4ccccc4[nH]3)o2)c1,0.5,43.5*,-0.1,-1.6
Cc1c(Cl)cccc1NC(=O)c1nn2c(C(F)(F)F)cc(-c3cccs3)nc2c1Cl,12.8,1.3,1.1,-1.7
Cc1ccc(F)cc1CNC(=O)c1ccc(OC2CCN(C(=O)C3CC3)CC2)cc1,-0.7,5.0,0.0,-0.8
CCOc1ccc(-c2cc(=O)n(CCCC(=O)Nc3cccc(SC)c3)cn2)cc1,12.0,1.1,-0.3,0.3
CCCCCOc1ccc(NC(=O)CSc2cccc3cccnc23)cc1,3.7,37.3*,-0.8,-0.8
Cc1ccc(C(=O)Nc2ccccc2-c2nnn(CC(=O)NC3CCCC3)n2)cc1,1.0,7.7,-0.1,0.2
CN(C)C(=O)c1ccc(-c2nnc(Nc3ccccc3)c3ccccc23)cc1,-4.0,-10.4,0.1,1.0
Cc1cccc(NC(=O)c2ccc(C(C)(C)C)cc2)n1,-2.0,44.7*,-0.1,-4.8
Cc1cccc(C)c1NC(=O)CSc1ncn[nH]1,-16.8,-8.6,0.0,1.7
COc1ccccc1NC(=O)Cn1c(C)cc(=O)c2ccccc21,-2.2,63.6*,-0.3,-0.8
O=C(c1cccc(Br)c1)c1cn[nH]c1-c1ccccc1O,5.2,45.7*,0.2,1.2
Cc1ccc(NC(=O)CN(c2ccc(Br)c(C)c2)S(C)(=O)=O)cc1,8.5,-3.1,0.1,1.6
Oc1ccc(-c2cnc3c(NCCc4cccnc4)nccn23)cc1,-6.1,-3.1,1.7,0.5
CC(C)(C)NCC(O)COc1ccc(C(C)(C)C)cc1 (stereo unspecified),8.2,6.7,-0.1,-1.3
Cc1ccc(NCc2nc3ccccc3n2C)cc1,23.4,34.7*,0.5,-4.9
O=C1C(C=NCc2cccnc2)=C(O)c2ccccc21,5.3,38.5*,-0.3,-0.4
O=C(Nc1ccccc1O)c1ccc(Br)c(S(=O)(=O)N2CCCCC2)c1,-10.0,-23.5,0.0,-0.3
CCCCOc1ccccc1NS(=O)(=O)c1ccc2oc3ccccc3c2c1,-3.9,-6.8,0.0,2.4
CCCS(=O)(=O)N1CCN(Cc2ccccc2[N+](=O)[O-])CC1,40.8,-10.0,-0.1,1.4
CC1CCN(CCCNC(=O)C2c3ccccc3C(=O)N3CCc4ccccc4C23)CC1 (stereo unspecified),1.4,-20.4,0.3,-0.4
SMILES,MITF inh,TEAD-YAP inh,FBW7 act,GPR151 activ
COc1ccc(NC(=O)NC(=O)c2c(Cl)ccc(Cl)c2OC)cc1,-1.1,37.5*,-0.1,-2.3
Cc1ccc(C)c(-c2csc(NC(=O)c3ccc(S(=O)(=O)N4CCc5ccccc5C4)cc3)n2)c1,-12.5,-8.1,0.2,-0.2
CCCCCCCCn1c(SC(C)C(C)=O)nc2c1c(=O)[nH]c(=O)n2C (stereo unspecified),11.6,-4.3,0.0,2.1
Cc1cccc(NC(=O)c2ncoc2-c2cccc(Cl)c2)c1C#N,2.8,-2.8,-0.1,0.5
O=C(N/N=C/c1ccccc1O)C(=O)Nc1ccccn1,60.5*,-16.3,-2.1,-0.4
CCN(CC)c1ccc(/C=N/NC(=O)c2nnn(-c3nonc3N)c2COC)c(O)c1,-6.8,36.5*,-0.1,0.0
Cc1ccc(C(=O)Cn2c(C(=O)OCCO)cc3ccccc32)cc1,13.0,34.0*,0.2,-0.9
